Reference: PubChem BioAssay (NCI)
Where “and” joins values, the source holds several entries; their conditions need not be identical. Equal values may be shown once. This is part of a sample that, as a whole, favours compounds with a hit. Of some 83,000 tested, about 20% had one in any assay.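 Note: values are percent growth. 100 is the growth of untreated cells, values between 100 and 0 indicate rising inhibition; between -100 and 0 indicates cell death.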 Calls of active or inactive are those of the source. How the source made its calls: active means growth percent below 10; inactive means the rest.

What was measured:
Test in all cases: NCI-60 one-dose screen, 48 h (100 = growth as untreated, 0 = no growth, -100 = all killed)
Details in all cases: 10 µM unless noted
SR leukemia = system: SR leukemia
RPMI-8226 leukemia = system: RPMI-8226 leukemia
OVCAR-8 ovarian = system: OVCAR-8 ovarian
OVCAR-5 ovarian = system: OVCAR-5 ovarian
OVCAR-4 ovarian = system: OVCAR-4 ovarian
SK-OV-3 ovarian = system: SK-OV-3 ovarian
IGROV1 ovarian = system: IGROV1 ovarian
OVCAR-3 ovarian = system: OVCAR-3 ovarian
HS 578T breast = system: HS 578T breast
T-47D breast = system: T-47D breast
BT-549 breast = system: BT-549 breast
MDA-MB-435 melanoma = system: MDA-MB-435 melanoma
SW-620 colon = system: SW-620 colon
MCF7 breast = system: MCF7 breast
HCT-116 colon = system: HCT-116 colon
HCC-2998 colon = system: HCC-2998 colon
KM12 colon = system: KM12 colon
NCI/ADR-RES ovarian = system: NCI/ADR-RES ovarian

Measured: growth

CCCCCCCCCCCCC[C@H](O)C[C@H](O)[C@H](C)N
inactive: RPMI-8226 leukemia 33.2% [1.25 µM] | OVCAR-8 ovarian 89.7% [1.25 µM] | OVCAR-5 ovarian 86.1% [1.25 µM] | OVCAR-4 ovarian 123% [1.25 µM] | SK-OV-3 ovarian 125% [1.25 µM] | IGROV1 ovarian 133% [1.25 µM] | OVCAR-3 ovarian 103% [1.25 µM] | HS 578T breast 117% [1.25 µM] | T-47D breast 122% [1.25 µM] | BT-549 breast 107% [1.25 µM] | MDA-MB-435 melanoma 116% [1.25 µM] | SW-620 colon 99.9% [1.25 µM] | MCF7 breast 104% [1.25 µM] | HCT-116 colon 83.1% [1.25 µM] | HCC-2998 colon 26.7% [1.25 µM] | KM12 colon 116% [1.25 µM]
active: SR leukemia -35.7% [1.25 µM]

O=C(c1cccc(Br)c1)N1CCN(c2ccnc3cc(Cl)ccc23)CC1
inactive: SR leukemia 118% | RPMI-8226 leukemia 70.7% | OVCAR-8 ovarian 80.2% | OVCAR-5 ovarian 90% | OVCAR-4 ovarian 54.9% | SK-OV-3 ovarian 98.3% | IGROV1 ovarian 90.6% | OVCAR-3 ovarian 86.9% | HS 578T breast 112% | T-47D breast 44.4% | BT-549 breast 112% | MDA-MB-435 melanoma 90.2% | SW-620 colon 101% | MCF7 breast 88.7% | HCT-116 colon 84.5% | HCC-2998 colon 109% | KM12 colon 96.4%

O=C(Nc1ncc(Cc2cccc(C(F)(F)F)c2)s1)c1ccc(-n2cnnn2)cc1
inactive: SR leukemia 61.2% | RPMI-8226 leukemia 51.5% | OVCAR-8 ovarian 58.5% | OVCAR-5 ovarian 74.2% | OVCAR-4 ovarian 33.6% | SK-OV-3 ovarian 86.4% | IGROV1 ovarian 74.6% | OVCAR-3 ovarian 72.1% | HS 578T breast 79.3% | T-47D breast 44.7% | BT-549 breast 67.6% | MDA-MB-435 melanoma 24% | SW-620 colon 53.4% | MCF7 breast 28.7% | HCT-116 colon 42.4% | HCC-2998 colon 48.9% | KM12 colon 28.8%

CN1CCN(C(=O)OCc2nc3c(N4CCOCC4)nc(Cl)nc3n2C)CC1
active: SR leukemia -28% | RPMI-8226 leukemia -28.2% | OVCAR-8 ovarian -80.3% | OVCAR-5 ovarian -73.7% | OVCAR-4 ovarian -39.5% | IGROV1 ovarian -95.4% | OVCAR-3 ovarian -80.4% | HS 578T breast -31.2% | T-47D breast -29.3% | BT-549 breast -84.2% | MDA-MB-435 melanoma -55.4% | SW-620 colon -84.9% | MCF7 breast -45.9% | HCT-116 colon -88.5% | HCC-2998 colon -9.16%
inactive: SK-OV-3 ovarian 69.9% | KM12 colon 15.5%

COc1ccc(C(CC(=O)c2ccc3c(c2)OCO3)C(=O)O)cc1OC (centres undefined)
inactive: SR leukemia 116% and 90.8% | RPMI-8226 leukemia 103% and 96.1% | OVCAR-8 ovarian 107% and 106% | OVCAR-5 ovarian 118% and 99.9% | OVCAR-4 ovarian 132% and 108% | SK-OV-3 ovarian 113% and 105% | IGROV1 ovarian 131% and 106% | OVCAR-3 ovarian 119% and 102% | HS 578T breast 94.8% and 121% | T-47D breast 104% and 91.9% | BT-549 breast 115% and 106% | MDA-MB-435 melanoma 108% and 102% | SW-620 colon 100% and 108% | MCF7 breast 100% and 96.6% | HCT-116 colon 119% and 97.1% | HCC-2998 colon 104% and 105% | KM12 colon 110% and 95.7%

COc1cccc(NC(=O)c2sc3nc(C)c(C(O)c4ccccc4)cc3c2N)c1 (centres undefined)
inactive: RPMI-8226 leukemia 13.8% | OVCAR-5 ovarian 47.5% | OVCAR-4 ovarian 70.3% | SK-OV-3 ovarian 12.5% | HS 578T breast 14.6% | T-47D breast 35.3% | BT-549 breast 55.6% | SW-620 colon 26.5% | MCF7 breast 17.9%
active: SR leukemia 6.69% | OVCAR-8 ovarian 8.45% | OVCAR-3 ovarian -10.4% | NCI/ADR-RES ovarian 7.31% | MDA-MB-435 melanoma 5.31% | HCT-116 colon 8.89% | HCC-2998 colon 9.98%

COc1ccc(C/C(C)=C(\c2ccc(O)cc2)c2ccc(OCCCN(C)C)cc2)cc1
inactive: SR leukemia 59.7% | RPMI-8226 leukemia 86.8% | OVCAR-8 ovarian 89.5% | OVCAR-5 ovarian 102% | OVCAR-4 ovarian 92.6% | SK-OV-3 ovarian 101% | IGROV1 ovarian 102% | OVCAR-3 ovarian 98.3% | HS 578T breast 89% | T-47D breast 72.6% | BT-549 breast 108% | MDA-MB-435 melanoma 101% | SW-620 colon 95.2% | MCF7 breast 41.1% | HCT-116 colon 80.8% | HCC-2998 colon 104% | KM12 colon 93%

CCCNNC(=O)/C=C/c1ccc(CNCCc2c(C)[nH]c3ccccc23)cc1
active: OVCAR-5 ovarian 1.96% [2.5 µM] | SK-OV-3 ovarian 0.0389% [2.5 µM] | IGROV1 ovarian 9.05% [2.5 µM] | T-47D breast -7.33% [2.5 µM] | HCT-116 colon 0.525% [2.5 µM]
inactive: SR leukemia 20.1% [2.5 µM] | RPMI-8226 leukemia 16.3% [2.5 µM] | OVCAR-8 ovarian 10.8% [2.5 µM] | OVCAR-4 ovarian 41.6% [2.5 µM] | OVCAR-3 ovarian 19.8% [2.5 µM] | HS 578T breast 35.3% [2.5 µM] | BT-549 breast 62.2% [2.5 µM] | MDA-MB-435 melanoma 14% [2.5 µM] | SW-620 colon 10.7% [2.5 µM] | MCF7 breast 24.2% [2.5 µM] | HCC-2998 colon 13.3% [2.5 µM] | KM12 colon 28.8% [2.5 µM]

CCC(=O)Oc1cc(Cl)c(Cl)cc1Cl
inactive: SR leukemia 101% | RPMI-8226 leukemia 102% | OVCAR-8 ovarian 96.9% | OVCAR-5 ovarian 90.2% | OVCAR-4 ovarian 101% | SK-OV-3 ovarian 107% | OVCAR-3 ovarian 113% | HS 578T breast 97.4% | NCI/ADR-RES ovarian 108% | T-47D breast 101% | BT-549 breast 102% | MDA-MB-435 melanoma 107% | SW-620 colon 107% | MCF7 breast 93% | HCT-116 colon 94.3% | HCC-2998 colon 94.8% | KM12 colon 107%

Cc1ccc(Cc2cnc(NC(=O)c3cc(C)oc3C)s2)cc1
active: MDA-MB-435 melanoma 4.22%
inactive: SR leukemia 29.7% | RPMI-8226 leukemia 73.6% | OVCAR-8 ovarian 87.7% | OVCAR-5 ovarian 67.6% | OVCAR-4 ovarian 70.2% | SK-OV-3 ovarian 84.3% | OVCAR-3 ovarian 81.4% | HS 578T breast 82.9% | NCI/ADR-RES ovarian 67.4% | T-47D breast 58.3% | BT-549 breast 74% | SW-620 colon 51.6% | MCF7 breast 32% | HCT-116 colon 72.4% | HCC-2998 colon 89.3% | KM12 colon 38.4%

CCN(c1cc(-c2ccc(CN3CCC(/C=C/S(=O)(=O)c4ccccc4)CC3)cc2)cc(C(=O)NCc2c(C)cc(C)[nH]c2=O)c1C)C1CCOCC1
inactive: SR leukemia 17.9% | RPMI-8226 leukemia 19.2% | OVCAR-8 ovarian 75% | OVCAR-5 ovarian 90.3% | OVCAR-4 ovarian 73% | SK-OV-3 ovarian 86.2% | OVCAR-3 ovarian 77.3% | HS 578T breast 62.2% | NCI/ADR-RES ovarian 73.7% | T-47D breast 71.6% | BT-549 breast 51.3% | MDA-MB-435 melanoma 76.8% | SW-620 colon 94% | MCF7 breast 44.3% | HCT-116 colon 56.9% | HCC-2998 colon 101% | KM12 colon 76.1%

Oc1ccccc1C=Nc1ccc(N2CCN(c3ccccc3)CC2)cc1
inactive: SR leukemia 98% | RPMI-8226 leukemia 91% | OVCAR-8 ovarian 96.9% | OVCAR-5 ovarian 109% | OVCAR-4 ovarian 91% | SK-OV-3 ovarian 64.6% | IGROV1 ovarian 103% | OVCAR-3 ovarian 100% | HS 578T breast 105% | T-47D breast 81.7% | BT-549 breast 54.8% | MDA-MB-435 melanoma 96.5% | SW-620 colon 110% | MCF7 breast 84% | HCT-116 colon 87.1% | HCC-2998 colon 90.2% | KM12 colon 103%

O=S(=O)(O)c1ccc(N=Nc2ccc(N=Nc3cccc4ccccc34)c(S(=O)(=O)O)c2)cc1
inactive: SR leukemia 99.4% | RPMI-8226 leukemia 108% | OVCAR-8 ovarian 101% | OVCAR-5 ovarian 103% | OVCAR-4 ovarian 93.2% | SK-OV-3 ovarian 85.4% | OVCAR-3 ovarian 103% | HS 578T breast 104% | NCI/ADR-RES ovarian 103% | T-47D breast 81.3% | BT-549 breast 108% | MDA-MB-435 melanoma 108% | SW-620 colon 96.2% | MCF7 breast 78.1% | HCT-116 colon 102% | HCC-2998 colon 108% | KM12 colon 104%

COc1cc(C=O)ccc1Oc1ccc([N+](=O)[O-])cc1[N+](=O)[O-]
inactive: SR leukemia 80.7% | RPMI-8226 leukemia 89.5% | OVCAR-8 ovarian 93.7% | OVCAR-5 ovarian 109% | OVCAR-4 ovarian 97% | SK-OV-3 ovarian 96.4% | IGROV1 ovarian 105% | OVCAR-3 ovarian 107% | HS 578T breast 93.1% | T-47D breast 75.2% | BT-549 breast 98% | MDA-MB-435 melanoma 112% | SW-620 colon 91.7% | MCF7 breast 99.2% | HCT-116 colon 94.9% | HCC-2998 colon 109% | KM12 colon 105%

N#CC1C(=O)c2ccccc2C1c1ccccc1 (centres undefined)
inactive: SR leukemia 85.1% and 106% | RPMI-8226 leukemia 111% and 102% | OVCAR-8 ovarian 96.9% and 97.3% | OVCAR-5 ovarian 110% and 104% | OVCAR-4 ovarian 99.5% and 99.2% | SK-OV-3 ovarian 105% and 114% | OVCAR-3 ovarian 84.9% and 107% | HS 578T breast 116% and 105% | NCI/ADR-RES ovarian 108% and 107% | T-47D breast 96.5% and 99.9% | BT-549 breast 107% | MDA-MB-435 melanoma 104% and 102% | SW-620 colon 121% and 104% | MCF7 breast 102% and 99.5% | HCT-116 colon 105% and 101% | HCC-2998 colon 111% and 115% | KM12 colon 109% and 102%
